ST2 inh: inhibitors of human ST2 (IL1RL1) binding to IL-33. AlphaLISA ST2-Fc/biotin-IL-33 interaction, 1 h. inhibition, % for hits at 17 µM. hit rate 2.3% among 78,000; in the data active = inhibition above about 30%
* = called active by the depositor; i = inactive. The sample as a whole holds a higher share of hits than the screen did.

SMILES	ST2 inh
Cc1c(N=Cc2cc(Br)cc(Br)c2O)c(=O)n(-c2ccccc2)n1C	i
CCCOc1ccc(/C=C/C(=O)NCCc2nc3ccccc3[nH]2)cc1OC	i
Cc1ccc(-c2nc(S(=O)(=O)c3ccccc3)c(SCC(N)=O)o2)cc1	i
COc1ccc(C2C(C(=O)Nc3ccc(F)c(Cl)c3)CC(=O)N2c2ccc(OC)cc2)cc1 (stereo not drawn)	i
COc1ccc(-n2c(=O)[nH]cc(C(=O)Nc3cc(OC)ccc3OC)c2=O)cc1	i
Cc1cccnc1CN1CCN(Cc2ccc(-c3ccn[nH]3)s2)CC1	i
CCOc1cccc(/C=C/c2ccc3cccc(O)c3n2)c1OC	54.0%*
FC(F)(F)c1ccc2nnc(-c3ccc(Cl)cc3Cl)n2c1	i
O=C(N1CCOC(C(F)(F)F)C1)C1(S(=O)(=O)c2ccccc2)CC1 (stereo not drawn)	i
CCNc1ncnc2sc3c(c12)CCCC3	i
CC(=O)Nc1ccccc1/C=C/c1ccc2c(C)ccc(O)c2n1	i
COc1ccc(-c2nc3c(=O)n(C)c(=O)[nH]c3n2C)cc1	i
C=CCC(N)(CC=C)C1=C[C@H](CC(=C)C)N[C@@H](CC(=C)C)C1	i
O=C1c2ccc(Oc3cccc([N+](=O)[O-])c3)cc2C(=O)N1c1c[nH]c(=O)[nH]c1=O	31.0%*
OCCN=C1CCc2c1[nH]c1ccc(C3CCCCC3)cc21	i
COc1ccc(CCNS(=O)(=O)c2ccc3c(c2)CCN3C(=O)C2CC2)cc1OC	i
O=[N+]([O-])c1ccc(-c2cnc(-c3ccccc3)nc2)cc1	i
COc1ccc(-n2c(C)c3c(C)nnc(C)c3c2C)cc1OC	31.0%*
C/C(Cl)=C\CN1C(=O)C(=O)c2cccc(C)c21	54.0%*
FC(F)(F)c1cccc(-c2ncnn2-c2ccc(Br)nc2)c1	i
O=C(c1cn(CCN2CCCCC2)nn1)N1CCSCC1	i
O=C(CCC1=NS(=O)(=O)c2ccccc2N1)NC1CCCCCCC1	i
CC1SC2(CCCCC2)N(c2ccc(Cl)cc2)C1=O (stereo not drawn)	i
Cc1ccc(C)c(NS(=O)(=O)c2ccc(NC(=O)c3ccccc3C)cc2)c1	i
OCCNc1ncnc2oc(-c3ccccc3)c(-c3ccccc3)c12	35.0%*
SMILES	ST2 inh
CCCCCCCCCCCCCCCC(=O)NCC(COP(=O)([O-])OCC[N+](C)(C)C)OCC (stereo not drawn)	i
CC1=Nc2ccc(C)cc2N(Cc2ccccc2)C(=O)C1	i
COc1c(F)cc(-c2cccc3ccnn23)cc1F	i
Cc1c(C(=O)NC(=O)Nc2ccccc2C(F)(F)F)c(Cl)nc(Cl)c1[N+](=O)[O-]	i
Cc1ccc(NC(=O)c2ccc(C(=O)Nc3ccc(C)cc3)cc2)cc1	i
O=C(CCCN1C(=O)S/C(=C\C=C\c2ccccc2)C1=O)Nc1ccc(C(=O)O)cc1	32.0%*
Cn1c(=O)c2c(nc(N3CCN(c4ccccn4)CC3)n2Cc2ccccc2F)n(C)c1=O	i
Nc1nccc(N2CCC(Cc3ccccc3Cl)(C(=O)O)CC2)n1	i
CC1CCN(S(=O)(=O)c2ccc3[nH]c(=O)cc(C(=O)O)c3c2)CC1	i
CC(C)C1Oc2ccc(Cl)cc2C2CC(c3cccs3)=NN21 (stereo not drawn)	34.0%*
N#C/C(=C\c1cccs1)c1nc(-c2cccs2)cs1	64.0%*
O=C(CSc1nc2ccccc2[nH]1)Nc1c(Cl)cccc1Cl	i
CC1CCCN(C(=O)CSc2cc(=O)n(C)c3cc(Cl)ccc23)C1 (stereo not drawn)	i
O=C(c1ccc2nc3ccc(Cl)cc3c(=O)n2c1)N1CCN(Cc2ccc3c(c2)OCO3)CC1	i
O=C(O)CCCC(=O)Nc1ccc(I)cc1	i
N=c1c2c3c(sc2ncn1Cc1ccccc1)CCCC3	i
CC(C)C(NS(=O)(=O)c1ccc2c(c1)oc(=O)n2C)C(=O)NCc1cccs1 (stereo not drawn)	i
Nc1nc2n(n1)C(c1ccc(Cl)cc1)CC(c1ccccc1)N2 (stereo not drawn)	i
CCn1c(C(=O)O)c(CC(=O)Nc2ccc(F)cc2F)c2ccccc21	i
CN(Cc1ccccc1)S(=O)(=O)c1ccc(C(=O)O)o1	i
Nc1cc(=O)[nH]c2nnc(SCc3ccc(Cl)cc3Cl)n12	i
O=C(CN1CCCN(Cc2cccc(F)c2)S1(=O)=O)NCc1ccccc1Cl	i
O=C(CN1C(=O)c2ccccc2C1=O)Nc1ccc(Br)cc1C(=O)O	i
CCC(=O)c1ccccc1NC(=O)c1ccccc1Br	i
Cc1cc(C)c(-n2nnnc2SCC(=O)Nc2nonc2-c2nc3ccccc3n2C)c(C)c1	i
O=C1NN(c2ccc(Cl)c(Cl)c2)C(=O)/C1=C/c1ccc(-c2ccc3c(c2)C(=O)NC3=O)o1	i
COc1ccc2nc(SCc3nc(N)nc(Nc4ccccc4)n3)[nH]c2c1	i
CN1CCCN(Cc2cccc(Cl)c2)CC1	i

Bioassay records as filed in PubChem BioAssay.
